Experiment in all cases: NCI-60 one-dose screen, 48 h (100 = growth as untreated, 0 = no growth, -100 = all killed)
Holding throughout (conditions): 10 µM unless noted

For assay [1], the system named is SK-MEL-2 melanoma.
The subject of assay [2] is EKVX NSCLC.
The test system of assay [3] is SN12C renal.
The test system of assay [4] is UO-31 renal.
Assay [5] deals with TK-10 renal.
The subject of assay [6] is ACHN renal.
Assay [7] concerns CAKI-1 renal.
For assay [8], the system named is A498 renal.
The subject of assay [9] is CCRF-CEM leukemia.
For assay [10], the system named is MOLT-4 leukemia.

About 83,000 compounds went through this panel and 20% of them were active in at least one assay; those are over-represented in the sample as a whole.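 For each line, cells grew in 96-well plates with the test compound present at a single concentration for 48 hours.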 Values without a mark were called inactive. Activity calls are given as the source filed them. How the source made its calls: active means growth percent below 10; inactive means the rest.

From PubChem BioAssay (NCI) come the findings set out here.

For the molecule `CC1(C)C=CC[C@]2(C)[C@H]3CC[C@@H]4[C@H]5[C@H](C(=O)/C=C/c6cccnc6)CC[C@]5(CO)CC[C@@]4(C)[C@]3(C)CC[C@@H]12`, the growth in assay [1] is -66.1% (active); in assay [2], -36.7% (active); in [3], -40% (active); in [4], -100% (active); in assay [5] it was -90.7% (active); in [6], -100% (active). Further, the growth in [7] was -75.5% (active); in assay [8], -78.8% (active); in assay [9] it was -2.65% (active); in assay [10], -30.6% (active).
With `CC(c1ccccc1)N1C(=O)C(C2SC(=S)N(C(C)c3ccccc3)C2=O)SC1=S` (stereo not given), the growth is 101% in assay [1]; 94.4% in assay [2]; 85.5% in assay [3]; 66.5% in [4]; 106% in assay [5]; 74.4% in assay [6]. The growth in [7] was 66.6%; in [8], 106%; in [9] it was 54.1%; in [10], 78.8%.
As to `COc1ccccc1-n1cnc(N)c1C(=O)c1cc(OC)c(OC)c(OC)c1`, the growth in assay [1] is 57.1%; in assay [2], 55.3%; in [3], 62.3%; in assay [4], 55.2%; in assay [5], 80.8%; in [6], 58.6%. The growth in assay [7] is 39.8%; in assay [8] it was 26.6%; in assay [9], 24.2%; in [10], 50.8%.
Regarding `COc1cccc2c1C(=O)c1c(O)c3c(c(O)c1C2=O)C[C@@](O)(C(=O)CO)C[C@@H]3OC1C[C@H](N)[C@H](O)[C@H](C)O1` (stereo not given in full), the growth is -75.3% (active) in assay [1]; 1.39% (active) in assay [2]; 6.88% (active) in assay [3]; -40.7% (active) in assay [4]; 5.67% (active) in assay [5]; -11% (active) in assay [6]. For the same molecule, the growth is 1.49% (active) in [7], -75.1% (active) in assay [8], -25.7% (active) in assay [9] and -8.66% (active) in [10].
Consider `Nc1ccc(Cl)cn1`, for which the growth in [1] was 107%; in assay [2] it was 97.4%; in assay [3], 107%; in assay [4], 86.7%; in assay [5] it was 106%; in assay [6] it was 109%. Besides, the growth is 90.5% in [7], 96.4% in assay [8], 107% in assay [9] and 102% in assay [10].
As to `CSc1ccc(N(C)c2nc(C)nc3c2CCC3)cc1`, the growth was 24% in [1]; 52.6% in [2]; 18.4% in assay [3]; 29.3% in assay [4]; 56.6% in assay [5]; 18.3% in assay [6]. Further, the growth in assay [7] is 20.5%; in assay [8], -8.39% (active); in assay [9], 8.07% (active); in assay [10], 6.54% (active).
`CN1CCN(CCOc2ccc(-c3cnc4c(-c5cccc(F)c5)cnn4c3)cc2)CC1`: the growth in assay [1] was 97.8%; in [2], 76.3%; in assay [3], 60.6%; in [4], 39.2%; in [5], 102%; in assay [6], 70.2%. Also, the growth in [7] was 64.5%; in assay [8], 45.2%; in assay [9], 20.9%; in [10], 16.6%.
Consider `CC1(C)C(=O)/C(=C\c2ccccn2)C[C@]2(C)[C@H]3CC[C@@H]4[C@@H](C(=O)/C=C/c5ccccn5)CC[C@@]4(C)[C@]3(C)CC[C@@H]12`, for which the growth was -25.6% (active) in assay [1]; -16.4% (active) in assay [2]; -4.12% (active) in [3]; -99.6% (active) in assay [4]; -21.7% (active) in assay [5]; -89% (active) in assay [6]. Further, the growth was -20.3% (active) in assay [7], -80.6% (active) in [8], 6.8% (active) in assay [9] and 7.28% (active) in [10].
For the molecule `Cc1csc(Nc2nc(-c3ccc(Cl)cc3)nc(C(Cl)(Cl)Cl)n2)n1`, the growth in assay [1] was 112%; in [2], 76.6%; in [3], 94.1%; in assay [4] it was 84.8%; in [5], 100%; in [6] it was 49.5%. The growth in assay [7] is 78.1%; in [8] it was 85.2%; in assay [9], 90%; in [10], 84.4%.
On to `C=C(C)[C@@H]1CC[C@]2(C(=O)O)CC[C@]3(C)[C@H](CC[C@@H]4[C@@]5(C)C/C(=C/c6cccc(I)c6)C(=O)C(C)(C)[C@@H]5CC[C@]43C)[C@@H]12`, for which the growth in assay [1] was 11.2%; in [2] it was 24.9%; in [3], 31.1%; in assay [4], 23.6%; in assay [5] it was 29.6%; in assay [6] it was 30.5%. Besides, the growth in assay [7] is 11.9%; in assay [8] it was 22.1%; in [9], 25.6%; in [10], 13%.
Turning to `CCC(c1ccc(OC)cc1)C(CC)c1ccc(O)c(CN2CCCCC2)c1` (stereo not given), the growth is 79.7% in assay [1]; 64.6% in [2]; 66% in assay [3]; 39.6% in assay [4]; 84.6% in assay [5]; 82.3% in assay [6]. The growth in assay [7] was 61.6%; in assay [8], 72.8%; in assay [9] it was 68.7%; in [10], 62.7%.
With `Nc1nc(Br)nc2c1ncn2C1CC(O)C(CO)O1` (stereo not given), the growth in [1] is 102%; in [2], 71%; in assay [3], 52.1%; in [4] it was 34.1%; in assay [5], 71.2%; in [6], 29.8%. The growth in assay [7] was 50.9%; in assay [8] it was 89.4%; in assay [9], 27.4%; in [10], 27.7%.
As to `Fc1ccc2[nH]cc(-c3nc(-c4c[nH]c5ncccc45)cs3)c2c1`, the growth is 52.9% in assay [1]; 37.2% in [2]; 49.3% in assay [3]; 41.8% in [4]; 52.2% in [5]; 11.3% in [6]. Moreover, the growth is 18.6% in assay [7], 33.5% in assay [8], 18.7% in assay [9] and 2.93% (active) in [10].
For `O=C1c2cc3c(cc2-c2c1c1ccc(F)cc1c(=O)n2CCCN1CCOCC1)OCO3`, the growth is 82.1% in assay [1]; 82.4% in assay [2]; 33.2% in [3]; 35.9% in assay [4]; 106% in assay [5]; 4.58% (active) in assay [6]. Moreover, the growth is 17.2% in assay [7], 59% in assay [8], 19.6% in [9] and 3.65% (active) in [10].
As for `CCCCC(=O)OC1CCCCC1C` (stereo not given), the growth is 111% in [1]; 104% in assay [2]; 94.1% in assay [3]; 93.2% in assay [4]; 94.5% in assay [5]; 94.4% in assay [6]. The growth in assay [7] is 94.9%; in [8], 93.2%; in [9], 94.3%; in [10] it was 109%.
Take `Fc1cccc(-c2[nH]nc3nc(Nc4cccnc4)sc23)c1`: the growth in [1] was 46.6%; in assay [2] it was 57%; in assay [3], 58.5%; in assay [4] it was 46.2%; in assay [5], 77.3%; in assay [6], 61.5%. Also, the growth in [7] was 21.4%; in assay [8] it was 84.2%; in [9], 28.8%; in [10], 48.5%.
On to `COc1cc(/C=N/NC(=S)NNC(=S)NC2CCCCC2)cc(OC)c1OC`, for which the growth is 108% in assay [1]; 84.1% in [2]; 87.8% in assay [3]; 70.3% in [4]; 147% in [5]; 94.2% in assay [6]. In addition, the growth is 77.7% in [7], 96.6% in assay [8], 88.7% in [9] and 73.8% in assay [10].
As to `COc1ccc(C2CC(=O)c3c(nc4ccc(Cl)cc4c3N)C2)cc1` (stereo not given), the growth in [1] is 118%; in assay [2] it was 97.6%; in assay [3], 101%; in [4] it was 92.2%; in [5], 80.6%; in assay [6], 105%. In addition, the growth is 88.5% in assay [7], 100% in assay [8], 91.6% in [9] and 95.1% in [10].
In the case of `Cn1cc(-c2csc(-c3cn(C(=O)OC(C)(C)C)c4ccc(Br)cc34)n2)c2cccnc21`, the growth is 91.5% in assay [1]; 79.2% in assay [2]; 87.4% in assay [3]; 82.4% in assay [4]; 92.5% in [5]; 48.8% in assay [6]. The growth in assay [7] is 79.3%; in assay [8] it was 96.3%; in assay [9], 71%; in assay [10], 97.4%.
Consider `CNC(=O)c1cc(Oc2ccc3nc(NC(=O)Nc4ccc(Cl)cc4)sc3c2)ccn1`, for which the growth in [1] was 81.1%; in assay [2], 53.8%; in [3] it was 62.3%; in assay [4], 62.5%; in [5], 62.3%; in assay [6], 64.9%. The growth is 94.7% in assay [7], 117% in [8], 83.2% in assay [9] and 85.4% in assay [10].
As to `COc1ccc(NC(=O)c2ccoc2COc2ccccc2)cc1`, the growth was 97.9% in assay [1]; 94.7% in [2]; 94% in [3]; 81.1% in assay [4]; 109% in assay [5]; 98.3% in assay [6]. The growth in assay [7] is 86.2%; in assay [8] it was 99.7%; in assay [9], 87.7%; in assay [10], 95.6%.
As for `CCOc1ccc(NC(=O)c2ccccc2-c2ccccc2C(=O)O)cc1`, the growth in [1] is 101%; in [2] it was 101%; in assay [3], 100%; in assay [4] it was 88.7%; in assay [5] it was 110%; in assay [6] it was 107%. The growth in [7] is 98.9%; in [8] it was 93.3%; in assay [9], 99.5%; in assay [10] it was 83.6%.
As to `COc1ccc(-c2nc(Nc3ccc(-c4nc5ccccc5[nH]4)cc3)nc(N3CCOCC3)n2)cc1`, the growth in [1] is -19.2% (active); in assay [2], 7.91% (active); in assay [3], 40.8%; in assay [4] it was -43.5% (active); in assay [5], 43.9%; in [6], 9% (active). For the same molecule, the growth in assay [7] is -56.6% (active); in assay [8], -32.1% (active); in assay [9], -1.84% (active); in assay [10], 1.78% (active).
As for `NC1=NN=C2N(N)C(=O)c3cnn(-c4ccccc4)c3N2c2nc(-c3ccccc3)cc(-c3ccccc3)c21`, the growth in assay [1] is 104%; in assay [2], 96.7%; in [3], 97%; in [4] it was 78.3%; in [5], 116%; in [6] it was 101%. Besides, the growth in [7] is 86.8%; in assay [8], 114%; in assay [9], 96.7%; in [10], 91.6%.
Consider `C=C(C)[C@@H]1CC[C@]2(C)[C@H](CC=C3[C@@H]4CC(C)(C)CC[C@]4(C(=O)OC)CC[C@]32C)[C@@]1(C)CC/C(N)=N/O`, for which the growth was 46.6% in [1]; 25.2% in assay [2]; 36.4% in assay [3]; 40.3% in assay [4]; 67.9% in assay [5]; 43.8% in [6]. Moreover, the growth in assay [7] is 37%; in [8], 77.7%; in [9], 37.3%; in [10] it was 6.47% (active).
For `COc1cnc2c(c1)C(=O)c1c-2n(CCCNCCN2CCOCC2)c(=O)c2cc([N+](=O)[O-])ccc12`, the growth is 19% in [1]; 15.8% in assay [2]; 4.54% (active) in [3]; -85.8% (active) in assay [4]; -0.695% (active) in [5]; -69.6% (active) in [6]. The growth was -29.5% (active) in [7], -86.7% (active) in [8], 2.23% (active) in assay [9] and -1.41% (active) in [10].
